Screens (PubChem BioAssay)
Hits are enriched below; roughly 5.9% of the tested compounds scored in any of these assays.
Gal4-VP16 FLuc = inhibits Gal4-VP16 luciferase reporter, ROR gamma counter-screen; AID 2546; Drosophila S2 Gal4-VP16 UAS-luciferase, luminescence, 20 h; 310,000 compounds, 3.5% hits; Potency, µM (highest dose often 53.6 µM), most hits filed as inhibitors;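 also: Gal4-VP16 expression switched on by copper sulfate through the metallothionein promoter; nearly all actives have a fitted effect of over 50% in size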
GALK inh = blocks human galactokinase activity. 270,000 compounds, 0.007% hits. P51570. AID 1868. Purified GALK, Kinase-Glo residual ATP luminescence. Potency, µM (doses to about 57.5 µM), usual class: inhibitors
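5 nM enzyme, 35 uM ATP, 100 uM galactose, 20 mM HEPES pH8.0, 5 mM MgCl2; 1 h RT; residual ATP by Kinase-Glo Plus luminescence, qHTS format.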
TrxR1 inh = inhibitors of rat thioredoxin reductase 1; Potency, µM (doses to about 114 µM), actives largely listed as inhibitors; O89049; 390,000 compounds, 1% hits; recombinant rTrxR1, NADPH fluorescence consumption, selenite substrate; AID 588453; also: nearly all actives have a fitted effect of over 65% in size
Target sequence (O89049 whole entry, looked up): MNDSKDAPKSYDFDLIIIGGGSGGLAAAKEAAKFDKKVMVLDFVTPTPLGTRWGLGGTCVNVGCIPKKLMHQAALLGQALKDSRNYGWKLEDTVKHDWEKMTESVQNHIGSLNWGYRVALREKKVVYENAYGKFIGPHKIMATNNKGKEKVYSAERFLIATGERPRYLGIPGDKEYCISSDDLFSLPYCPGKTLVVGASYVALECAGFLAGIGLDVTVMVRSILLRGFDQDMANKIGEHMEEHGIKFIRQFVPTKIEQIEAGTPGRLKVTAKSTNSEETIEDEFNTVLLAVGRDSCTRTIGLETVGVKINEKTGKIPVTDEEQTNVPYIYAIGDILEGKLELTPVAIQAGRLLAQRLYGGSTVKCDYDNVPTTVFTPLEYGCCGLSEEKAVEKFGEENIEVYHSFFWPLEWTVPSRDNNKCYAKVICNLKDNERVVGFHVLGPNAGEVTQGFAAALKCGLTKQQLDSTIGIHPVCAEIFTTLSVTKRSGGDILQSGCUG
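Rat TrxR1 (90 nM in the dispensed reagent) was pre-reduced with 400 uM NADPH for 5 min at room temperature, then incubated with compound for 15 min. After 400 uM selenite was added, NADPH fluorescence (Ex 340/Em 450 nm) was followed for 8 min.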
RORgamma inh = ROR gamma (mouse) transcription inhibition; AID 2551; P51450; Potency, µM (series often up to 53.6 µM), actives largely listed as inhibitors; Drosophila S2 Gal4-RORgamma UAS-luciferase reporter, 20 h; 310,000 compounds, 5.4% hits; also: nearly all actives have a fitted effect of over 60% in size
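Drosophila Schneider cells stably carrying a metallothionein-driven Gal4 DBD–ROR gamma fusion and a UAS-Photinus luciferase reporter were exposed to compound for 1 hr, then induced with copper sulfate (700 uM final) for 20 hr at ambient temperature before luminescence reading.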
TrxR1 substrate = substrates of rat thioredoxin reductase 1; Potency, µM (titrated, usually from 114 µM); purified TrxR1 substrate turnover, NADPH consumption readout; 390,000 compounds, 0.01% hits; AID 588456; O89049; also: nearly all actives have a fitted effect of over 50% in size
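Rat TrxR1, dispensed at 90 nM, was prereduced with 400 uM NADPH (final) for 5 min at ~22 deg C, then incubated with compound 15 min before 400 uM selenite. A first-read NADPH fluorescence drop versus no-compound background flagged substrates.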
Coupling enz = inhibits coupling enzyme system, counter-screen for aldolase hits | activity change, negative = inhibition, % at 58.2 µM, hits read low | coupling enzyme system counterscreen, AmpLite Red fluorescence | 290,000 compounds, 0.67% hits; in the data active = activity change below about -30%
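Activity here indicates interference with the coupling reaction, not aldolase inhibition. Compounds at 57.5 uM final met coupling enzymes for 10 min at RT; substrate and AmpLite Red detection followed, with a 525/598 nm fluorescence read after 20 min.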
Hits are given with their value; i = inactive; ? = inconclusive; nt = not tested or not shown; [ ] = dose if it differs, or a comment. Unless noted, calls follow the shape of the dose curve; as a rule, active = well fitted curve in the direction sought with a large enough effect; inconclusive = small, poorly fitted or top-dose-only effect, or another doubt; inactive = no such curve, though single readings can be large; an effect the other way counts as inactive or inconclusive.

SMILES	Gal4-VP16 FLuc	GALK inh	TrxR1 inh	RORgamma inh	TrxR1 substrate	Coupling enz
Nc1nc(SCc2ccc(Br)cc2)n[nH]1	i	nt	i	i	i	i
COc1cc(-c2nc(S(=O)(=O)c3ccc(C)cc3)c(N(C)C)o2)cc(OC)c1OC	i	i	i	i	i	i
COCCN(C(=O)CSc1nc2nc(C)cc(C)n2n1)c1c(N)n(Cc2ccccc2)c(=O)[nH]c1=O	i	i	i	i	i	i
Cn1c(SCC(=O)Nc2ncc(C(F)(F)F)cc2Cl)nnc1-c1ccc(Cl)cc1	11µM	i	i	10µM	i	i
Cc1cc(C)c(S(=O)(=O)/N=C2/C=C(Sc3ncn[nH]3)C(=O)c3ccccc32)cc1C	3.16µM	i	?	3.98µM	14.1µM	-95.9
CC1(C)Cc2c(C#N)c(NCC3CCCO3)nc(-c3ccco3)c2CO1 (stereo not given)	i	i	?	?	i	i
O=C(Cc1ccccc1)NNC(=O)c1ccccc1C(=O)O	i	i	i	3.16µM	i	i
FC(F)(F)c1ccccc1NC(=S)N1CCCCCC1	i	i	i	?	i	nt
COc1ccccc1NC(=O)c1c(C)nc2ccccc2c1C(=O)O	i	i	i	i	i	i
CCCc1nc2ccccc2n1CCOc1ccccc1	i	i	i	i	i	i
COC(=O)C(Cc1ccc(O)cc1)NC(=O)c1ccccc1 (stereo not given)	?	i	i	2.24µM	i	i
CCCCn1c(=O)[nH]c(=O)c2c1nc(Cn1ncc(Cl)c(Cl)c1=O)n2CCC	7.9µM	i	50µM	16µM	i	i
O=c1[nH]c(C2CC2)nc2sc3c(c12)CCCC3	i	i	i	i	i	i
COC(=O)Cc1ccc(NC(=S)NCCC(C)C)cc1	?	nt	i	10µM	i	i
c1ccc2oc(C3=NNC(=NC4CC4)SC3)cc2c1	11µM	i	i	3.5µM	i	i
O=C1Cc2cc(S(=O)(=O)N3CCCCC3)ccc2N1	i	nt	i	i	i	i
CCn1c(CN2CCN(c3cccc(C)c3C)CC2)n[nH]c1=S	7.1µM	i	i	4µM	i	i
COc1ccc(N2CCC(CNC(=S)Nc3ccc(C)cc3C)C2)cc1 (stereo not given)	?	i	i	0.63µM	i	i
Cc1cc(C)nc(Nc2nc(C)c3cc4c(cc3n2)OCO4)n1	7.1µM	i	i	7.1µM	i	i
CC1(c2ccccc2)NC(=O)N(CC(=O)NCc2ccc3c(c2)OCO3)C1=O (stereo not given)	i	i	i	i	i	i
Cc1ccc(C(=O)C(C(=O)/C=C/c2ccccc2)=C2SCCCS2)cc1	14µM	i	?	3.5µM	i	i
COc1ccc(-c2cc3nc(C)n(N)c(=O)c3s2)cc1	1.3µM	i	i	1.8µM	i	i
N#CC(C#N)=C1C=CC=CN1/C(=C\c1ccco1)C(=O)c1ccc(Br)cc1	1.3µM	i	1.1µM	3.5µM	i	i
Cc1cccc(Nc2nc(N3CCCCC3)nc(N3CCCCC3)n2)c1	i	i	i	i	i	i
CCSc1nnc(-c2ccccc2N)c(=O)[nH]1	i	i	i	?	i	i
SMILES	Gal4-VP16 FLuc	GALK inh	TrxR1 inh	RORgamma inh	TrxR1 substrate	Coupling enz
Cc1ccc(S(=O)(=O)NCc2ccco2)cc1C	i	i	i	i	i	i
CN1C(=O)COc2ccc(C(=O)c3ccccc3C(=O)O)cc21	i	i	i	i	i	i
Cc1ccc(-n2c(C)cc(/C=N/NC(=O)c3ccncc3)c2C)cc1C	?	i	i	4µM	i	i
CN(Cc1ccccc1)C1CCCN(C(=O)c2ccc(Cl)s2)C1 (stereo not given)	i	i	i	i	i	nt
CCOc1ccc(NC(=S)N(CCOC)C(C)c2ccco2)cc1 (stereo not given)	?	i	i	8.9µM	i	i
CCC1=NN(C(=O)c2ccc(Br)cc2)C(O)(c2ccccc2)C1 (stereo not given)	7.1µM	i	i	13µM	i	i
CCOP(=O)(OCC)c1ccc2c(c1)C(=O)c1ccccc1CC2	nt	nt	i	nt	i	nt
Cc1ccc(Cc2nc3ccccc3nc2SCC(=O)N2CCN(c3ccccc3)CC2)cc1	nt	nt	i	nt	i	nt
Cc1cccc(C)c1NC(=S)Nc1ccc(Cl)c(Cl)c1	?	i	i	6.3µM	i	i
CCCc1ccc(OC(=O)c2ccc(O)cc2Cl)cc1	3.98µM	i	i	0.891µM	i	i
Cc1ccc(C(=O)Nc2ccc(S(=O)(=O)NCc3ccco3)cc2)cc1	i	i	i	i	i	i
Cc1ccccc1C(=O)Nc1nnc(-c2ccco2)o1	i	i	i	i	i	i
COc1ccccc1Cc1noc(-c2cc(Cl)ccc2OC)n1	i	i	i	i	i	i
O=C(COc1ccccc1Cl)Nc1ccccc1C(=O)N1CCOCC1	nt	i	i	nt	i	i
O=C(NC(=S)NNC(=O)c1ccccc1O)c1ccco1	3.5µM	nt	i	i	i	i
CCC(=O)N1CCN(c2ccnc3cc(Cl)ccc23)CC1	i	i	i	i	i	i
CC1(C)CC(=O)C(C(C2=C(O)CC(C)(C)CC2=O)c2ccc(Br)s2)C(=O)C1 (stereo not given)	10µM	i	4µM	?	i	i
COC(=O)[C@H](CCSC)NC(=O)N1CCC(C)CC1	i	i	i	i	i	i
COc1ccc(CNC(=O)Nc2cccc3ccccc23)cc1	?	i	i	i	i	i
Cc1ccc2[nH]c(=O)c(CN(Cc3ccco3)Cc3nnnn3Cc3ccccc3)cc2c1	nt	nt	i	nt	i	nt
COC/C=C/C1=CC2=CC(=O)C(C)(OC(=O)CCc3ccccc3)C(=O)C2=CO1 (stereo not given)	i	nt	nt	i	nt	i
CCn1c(/C(C#N)=N/O)nc2ccccc21	?	i	i	8.9µM	i	i
CC(C)CC(=O)NNC(=O)c1ccc(Cl)cc1	i	i	i	i	i	i
CCC(=O)NC(=S)Nc1ccccc1F	?	i	i	13µM	i	i
NC1=NC[C@H](Cc2ccc(O)cc2)N1CCc1cccc2ccccc12	i	i	i	i	i	i
CN(C)C(CNc1ncnc2sccc12)c1ccccc1 (stereo not given)	i	i	i	i	i	i
O=C(Nc1nnc(-c2ccccc2Cl)o1)c1nc2ccccc2s1	?	i	i	1.1µM	i	i
CCOC(=O)C1(CCc2ccccc2)CCN(Cc2ccc(OC)cc2)CC1	i	i	i	i	i	i
Cc1ccc(C(=O)OC(C)C(=O)NC2CCCCC2)cc1S(=O)(=O)N1CCCCC1 (stereo not given)	nt	nt	i	nt	i	nt
